Test results: ChEMBL document CHEMBL5724796, “Tm Shift (DSF) assay results for EUbOPEN Chemogenomics Library” (2024)
Non-standard residues stand in square brackets, D forms with d. Residues, ends and D or L forms follow the SMILES beside them. *: point of attachment. Benzoyl(4-OPh) = O=C(c1ccc(Oc2ccccc2)cc1)*; Lys(Et2) = CCN(CC)CCCC[C@H](N)C(=O)O; d(aIle) = CC[C@H](C)[C@@H](N)C(=O)O; Gly(cPent) = N[C@H](C(=O)O)C1CCCC1; NH(propargyl) = C#CCN*

Experiments:
Details in all cases: Compound concentration 20.0 uM
[1] = target: Tyrosine-protein kinase ABL1 (Homo sapiens) (UniProt P00519)
[2] = target: Bromodomain-containing protein 4 (Homo sapiens) (UniProt O60885)
[3] = target: Cyclin-dependent kinase 2 (Homo sapiens) (UniProt P24941)
[4] = target: Casein kinase I isoform delta (Homo sapiens) (UniProt P48730)
[5] = target: Glycogen synthase kinase-3 beta (Homo sapiens) (UniProt P49841)
[6] = target: Mitogen-activated protein kinase 1 (Homo sapiens) (UniProt P28482)
[7] = target: T1, Aurora kinase A (Homo sapiens) (UniProt O14965)
T1 sequence (whole entry): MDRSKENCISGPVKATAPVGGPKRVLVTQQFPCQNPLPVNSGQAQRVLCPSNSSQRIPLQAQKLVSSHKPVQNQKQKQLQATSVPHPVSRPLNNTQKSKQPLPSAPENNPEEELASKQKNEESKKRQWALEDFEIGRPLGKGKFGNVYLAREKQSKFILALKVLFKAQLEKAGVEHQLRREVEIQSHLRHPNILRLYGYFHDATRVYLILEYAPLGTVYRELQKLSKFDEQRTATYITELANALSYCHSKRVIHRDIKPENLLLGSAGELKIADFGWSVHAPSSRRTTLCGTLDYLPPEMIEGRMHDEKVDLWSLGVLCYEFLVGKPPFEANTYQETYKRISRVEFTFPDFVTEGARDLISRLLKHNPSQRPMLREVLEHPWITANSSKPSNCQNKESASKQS

[8] = target: T2, Transcription intermediary factor 1-alpha (Homo sapiens) (UniProt O15164)
T2 sequence (whole entry): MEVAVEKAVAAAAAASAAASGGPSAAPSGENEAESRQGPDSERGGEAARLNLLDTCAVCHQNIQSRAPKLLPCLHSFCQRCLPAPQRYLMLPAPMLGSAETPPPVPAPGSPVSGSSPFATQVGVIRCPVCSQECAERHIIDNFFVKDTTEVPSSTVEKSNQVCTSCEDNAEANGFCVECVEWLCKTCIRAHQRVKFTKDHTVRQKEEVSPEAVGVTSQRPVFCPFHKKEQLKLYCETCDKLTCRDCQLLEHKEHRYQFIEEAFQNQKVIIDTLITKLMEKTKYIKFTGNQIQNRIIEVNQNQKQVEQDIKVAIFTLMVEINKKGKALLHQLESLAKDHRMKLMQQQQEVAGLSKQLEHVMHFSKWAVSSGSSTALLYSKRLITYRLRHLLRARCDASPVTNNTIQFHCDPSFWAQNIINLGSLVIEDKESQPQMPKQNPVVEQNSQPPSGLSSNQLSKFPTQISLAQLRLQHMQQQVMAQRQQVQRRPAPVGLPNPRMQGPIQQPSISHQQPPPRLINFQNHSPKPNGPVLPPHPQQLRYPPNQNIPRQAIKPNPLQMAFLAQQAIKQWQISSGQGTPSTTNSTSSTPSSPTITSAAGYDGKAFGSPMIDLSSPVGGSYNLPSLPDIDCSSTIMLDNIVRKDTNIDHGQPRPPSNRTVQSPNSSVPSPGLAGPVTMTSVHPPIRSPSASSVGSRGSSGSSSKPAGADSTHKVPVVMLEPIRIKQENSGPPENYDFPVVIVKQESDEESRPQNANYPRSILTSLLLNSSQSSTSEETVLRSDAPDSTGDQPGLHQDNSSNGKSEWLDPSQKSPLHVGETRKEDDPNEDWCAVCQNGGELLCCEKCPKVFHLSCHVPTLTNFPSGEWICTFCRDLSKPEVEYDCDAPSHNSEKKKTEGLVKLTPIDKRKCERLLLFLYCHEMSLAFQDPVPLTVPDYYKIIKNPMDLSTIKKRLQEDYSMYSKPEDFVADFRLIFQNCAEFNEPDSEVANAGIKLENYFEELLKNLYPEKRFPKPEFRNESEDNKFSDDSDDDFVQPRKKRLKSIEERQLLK

Chain of Tyrosine-protein kinase ABL1 (Homo sapiens) (P00519 whole entry): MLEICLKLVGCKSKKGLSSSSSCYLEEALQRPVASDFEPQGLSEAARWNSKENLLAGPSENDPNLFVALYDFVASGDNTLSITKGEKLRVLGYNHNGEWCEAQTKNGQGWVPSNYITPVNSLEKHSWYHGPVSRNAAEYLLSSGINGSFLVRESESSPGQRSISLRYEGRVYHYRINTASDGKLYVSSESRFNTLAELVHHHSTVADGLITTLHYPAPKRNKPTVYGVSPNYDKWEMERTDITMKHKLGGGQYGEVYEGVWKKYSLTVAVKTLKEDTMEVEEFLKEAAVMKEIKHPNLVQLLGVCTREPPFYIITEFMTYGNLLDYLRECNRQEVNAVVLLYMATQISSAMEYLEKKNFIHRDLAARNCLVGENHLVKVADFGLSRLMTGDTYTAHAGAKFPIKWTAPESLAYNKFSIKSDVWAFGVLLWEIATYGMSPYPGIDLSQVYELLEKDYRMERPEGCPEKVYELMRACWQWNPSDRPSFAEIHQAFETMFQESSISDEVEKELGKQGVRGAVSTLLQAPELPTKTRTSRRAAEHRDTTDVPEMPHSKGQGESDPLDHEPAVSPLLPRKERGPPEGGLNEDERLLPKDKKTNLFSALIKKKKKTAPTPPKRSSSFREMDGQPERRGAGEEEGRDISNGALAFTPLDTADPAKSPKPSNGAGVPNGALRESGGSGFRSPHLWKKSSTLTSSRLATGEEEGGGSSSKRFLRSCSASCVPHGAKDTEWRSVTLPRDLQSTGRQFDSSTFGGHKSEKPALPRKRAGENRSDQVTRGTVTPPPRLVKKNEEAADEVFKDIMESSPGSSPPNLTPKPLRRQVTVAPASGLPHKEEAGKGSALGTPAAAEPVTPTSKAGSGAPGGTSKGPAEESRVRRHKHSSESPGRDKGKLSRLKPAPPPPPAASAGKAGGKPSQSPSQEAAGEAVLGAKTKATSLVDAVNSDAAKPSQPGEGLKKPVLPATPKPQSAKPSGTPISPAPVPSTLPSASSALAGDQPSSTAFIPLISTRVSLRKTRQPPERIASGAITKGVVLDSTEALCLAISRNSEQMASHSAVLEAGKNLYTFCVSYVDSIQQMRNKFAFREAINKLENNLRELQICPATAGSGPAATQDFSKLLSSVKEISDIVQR
Chain of Casein kinase I isoform delta (Homo sapiens) (P48730 whole entry, looked up, canonical isoform): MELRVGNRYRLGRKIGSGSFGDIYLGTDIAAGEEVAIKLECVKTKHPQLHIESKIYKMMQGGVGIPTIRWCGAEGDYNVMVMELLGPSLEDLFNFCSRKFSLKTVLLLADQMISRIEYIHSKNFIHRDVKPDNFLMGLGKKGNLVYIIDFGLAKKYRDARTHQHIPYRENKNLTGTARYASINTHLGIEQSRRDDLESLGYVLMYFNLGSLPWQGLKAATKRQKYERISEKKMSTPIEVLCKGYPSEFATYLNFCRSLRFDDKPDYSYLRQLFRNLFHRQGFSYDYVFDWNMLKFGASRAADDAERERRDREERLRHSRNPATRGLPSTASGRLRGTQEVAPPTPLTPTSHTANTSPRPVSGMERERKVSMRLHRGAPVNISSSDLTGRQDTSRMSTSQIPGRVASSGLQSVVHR
Chain of Glycogen synthase kinase-3 beta (Homo sapiens) (P49841 whole entry, looked up): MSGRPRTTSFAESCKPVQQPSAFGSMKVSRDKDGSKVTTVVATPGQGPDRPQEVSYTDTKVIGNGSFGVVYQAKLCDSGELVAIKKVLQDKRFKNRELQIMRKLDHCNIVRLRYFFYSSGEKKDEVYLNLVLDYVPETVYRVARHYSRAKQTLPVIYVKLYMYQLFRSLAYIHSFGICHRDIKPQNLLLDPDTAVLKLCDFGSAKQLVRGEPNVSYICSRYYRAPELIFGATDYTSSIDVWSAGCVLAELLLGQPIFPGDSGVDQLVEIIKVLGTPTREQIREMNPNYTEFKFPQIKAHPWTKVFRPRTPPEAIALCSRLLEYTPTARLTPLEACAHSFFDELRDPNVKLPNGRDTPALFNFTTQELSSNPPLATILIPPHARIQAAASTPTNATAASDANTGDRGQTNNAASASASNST
Chain of Mitogen-activated protein kinase 1 (Homo sapiens) (P28482 whole entry): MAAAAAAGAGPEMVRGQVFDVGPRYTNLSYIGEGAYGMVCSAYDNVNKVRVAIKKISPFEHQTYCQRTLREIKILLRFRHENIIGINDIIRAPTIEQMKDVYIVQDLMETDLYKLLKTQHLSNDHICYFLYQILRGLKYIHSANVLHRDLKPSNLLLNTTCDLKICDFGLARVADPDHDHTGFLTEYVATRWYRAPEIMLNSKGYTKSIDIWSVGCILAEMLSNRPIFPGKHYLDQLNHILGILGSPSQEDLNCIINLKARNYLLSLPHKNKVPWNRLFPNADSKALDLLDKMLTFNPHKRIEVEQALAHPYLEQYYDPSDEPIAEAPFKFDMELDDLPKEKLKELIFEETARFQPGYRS

| Compound | ΔTm [1] | ΔTm [2] | ΔTm [3] | ΔTm [4] | ΔTm [5] | ΔTm [6] | ΔTm [7] | ΔTm [8] |
| --- | --- | --- | --- | --- | --- | --- | --- | --- |
| CN1[C@@H]2CC[C@H]1C[C@@H](OC(c1ccc(F)cc1)c1ccc(F)cc1)C2 | 0.58 °C | -2.87 °C | 0.08 °C | -0.16 °C | -0.54 °C | 0.11 °C | -2.6 °C | -0.2 °C |
| C/C(=N\NC(=O)c1cccc(S(=O)(=O)N2CCOCC2)c1)c1cc(Cl)ccc1O | 0.81 °C | -2.01 °C | 0.83 °C | 0.6 °C | 1.53 °C | 0.14 °C | -0.56 °C | 2.31 °C |
| C[C@]12CC[C@@H]3c4ccc(O)cc4C[C@@H](CCCCCCCCC[S+]([O-])CCCC(F)(F)C(F)(F)F)[C@H]3[C@@H]1CC[C@@H]2O (some centres not stated) | -4.09 °C | -2.93 °C | 0 °C | -4.77 °C | 0.72 °C | -12 °C | -0.16 °C | – |
| C#CCNC(=O)[C@H](CO)NC(=O)[C@H](CCCCN(CC)CC)NC(=O)[C@H](NC(=O)[C@@H](NC(=O)c1ccc(Oc2ccccc2)cc1)C1CCCC1)[C@@H](C)CC ({Benzoyl(4-OPh)}-[Gly(cPent)][d(aIle)][Lys(Et2)]S-{NH(propargyl)}) | 0.66 °C | -3.19 °C | -0.21 °C | 0.55 °C | -0.46 °C | 0.25 °C | 0.59 °C | -3.76 °C |
| O=C1C(P(=O)(O)O)CC(O)N1O (configuration not stated) | 0.12 °C | 0.66 °C | -0.03 °C | -0.38 °C | -0.77 °C | 0.16 °C | -2.18 °C | -0.46 °C |
| Nc1cc2c3c(c1)C(c1ccccc1)=N[C@@H](NC(=O)c1cccnc1)C(=O)N3CC2 | 0.6 °C | -0.29 °C | 0.3 °C | -0.17 °C | -0.38 °C | 0.37 °C | -2.21 °C | -0.79 °C |
| CN(C)NC(=O)CCC(=O)O | 0.19 °C | -2.43 °C | -0.11 °C | -0.1 °C | -0.76 °C | 0.1 °C | -2.27 °C | -0.24 °C |
| N#Cc1nc2c(nc1C#N)-c1ccccc1C2=NOCc1ccccc1 | 0.19 °C | 1.2 °C | 3.11 °C | -0.93 °C | 0.13 °C | -0.23 °C | -1.52 °C | 1.99 °C |
| COc1cc(C)[nH]c(=O)c1CNC(=O)c1c(C)n([C@H](C)C2CCN(CC(F)(F)F)CC2)c2ccccc12 | 0.27 °C | -2.03 °C | -0.09 °C | 0.08 °C | -0.64 °C | -0.27 °C | 0.25 °C | -1.56 °C |
| COc1ccc(N(C(=O)Oc2c(C)cccc2C)c2ccnc(Nc3ccc(N4CCN(C)CC4)cc3)n2)c(OC)c1 | 9.28 °C | -0.9 °C | 0.75 °C | 0.09 °C | 1.59 °C | 0.08 °C | 0.66 °C | -0.91 °C |
| O=C(NNc1ccccn1)c1ccccn1 | 0.12 °C | -1.77 °C | -0.03 °C | -0.33 °C | -0.62 °C | 0.17 °C | -0.43 °C | 0.92 °C |
